In PubChem BioAssay (NCI):
The panel holds about 83,000 compounds, 20% with a hit somewhere; the sample as a whole holds those more often.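 Single-concentration screen, 48 h exposure, 96-well plates. Endpoint: percent growth. Below 10 = active.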 A number with no mark means an inactive call. Active and inactive are the calls of the source.

test system: HOP-92 NSCLC; assay: NCI-60 one-dose screen, 48 h (100 = growth as untreated, 0 = no growth, -100 = all killed); conditions: 10 µM unless noted

SMILES	growth
O=C(NCCNc1nccc(-n2ccc3cccnc32)n1)c1ccc(C(F)(F)F)cc1	112%
C=C(C)[C@@H]1C[C@@H]2Cc3cc(Cl)ccc3N1O2	25.2%
O=S(=O)(CC(O)(c1ccccc1)c1ccccc1)CC(O)(c1ccccc1)c1ccccc1	86.7%
NC1=NC(SCc2ccccc2CCl)c2ncn(Cc3ccccc3CCl)c2N1 (configuration not stated)	24%
C=C[C@@H]1C[C@@H]2Cc3c(C)cc(C)cc3N1O2	45.6%
COc1cc(/C=N\NC(=O)CN2CCN(c3cc4c(cc3F)c(=O)c(C(=O)N/N=C/c3cc(OC)c(OC)c(OC)c3)cn4C3CC3)CC2)cc(OC)c1OC	-39% (active)
Fc1ccc(-c2nc(-c3nc4ncccc4[nH]3)cc3c2[nH]c2ccccc23)cc1F	70.2%
COc1cc(-c2nc(-c3nc4ccc(Cl)cc4[nH]3)cc3c2[nH]c2ccccc23)cc(OC)c1OC	51.8%
C=C(C)[C@@H]1C[C@@H]2Cc3ccc(Cl)c(C)c3N1O2	77.5%
CCCCCCCCC(C)OC(=O)c1nn(C(C)=O)c2ccccc12 (configuration not stated)	98.7%
COc1cc(/C(C#N)=C/c2ccc3c(c2OC)OCO3)cc2c1OCO2	61.2%
CC12CCC3C4(C)COC(c5ccco5)OC4CCC3(C)C1CC(C1=CCOC1=O)O2 (configuration not stated)	100%
C=C1CCC2C3(C)COC(c4ccc(N(C)C)cc4)OC3CCC2(C)C1C/C=C1/C(=O)OCC1O (configuration not stated)	68.9%

test system: NCI-H522 lung; assay: as above; conditions: 10 µM unless noted

SMILES	growth
N#C/C(=C1C=C/C(=N/O)C(Cl)=C/1)c1ccc(Cl)cc1	67.7%
c1coc(CNc2ccnc(Nc3ccc(OCCN4CCCCC4)cc3)n2)c1	85.3%
C=C1CCC2C(C)(CO)C(O)CCC2(C)C1C/C=C1/C(=O)OCC1O/C=C/c1ccccc1 (configuration not stated)	60.3%
C=C(C)[C@@H]1CC[C@]2(C(=O)N3CCNCC3)CC[C@]3(C)[C@H](CC[C@@H]4[C@@]5(C)C/C(=C/c6ccncc6)C(=O)C(C)(C)[C@@H]5CC[C@]43C)[C@@H]12	96.8%
CCOC(=O)C1C(=O)C=C(c2ccc(OC)cc2)CC1c1sc(N(C)Cc2ccccc2)nc1Cl (configuration not stated)	68.7%
COc1cc(/C=C/C(=O)/C=C/c2cc(OC)c3c(c2)OCO3)cc2c1OCO2	101%
C[n+]1c(/C=C/c2c(O)ccc3ccccc23)ccc2ccccc21	-6.6% (active)
CCN(CC)CCC(CNc1c2ccc(Cl)cc2nc2ccc(OC)cc12)c1ccccc1 (configuration not stated)	-81% (active)
C=C1CC2(OC1=O)C(=O)N(CCCN1C(=O)C3(CC(=C)C(=O)O3)c3ccccc31)c1ccccc12 (configuration not stated)	-78% (active)
CN(CCCCCl)P(=O)(OCc1ccc([N+](=O)[O-])o1)C(F)(F)C[C@H](NC(=O)CNC(=O)c1ccc(N=[N+]=[N-])cc1)C(=O)NCCc1ccc(O)cc1 (some centres not stated)	-66.9% (active)
COc1ccc(C(=O)N2NC(=O)/C(=C/c3ccc(Br)cc3)N=C2c2ccccc2)cc1	85.3%
N#Cc1c(-c2ccccc2)cc(-c2ccccc2)n(CC(=O)NO)c1=O	-70.9% (active)
COc1ccc(Nc2ncccc2C(=O)NCc2cn(Cc3cccc(Oc4ccccc4)c3)nn2)c(OC)c1	11.6%
N/C(=N\S(=O)(=O)c1ccccc1)Nc1nc2ccccc2s1	73.2%
O=S(=O)(NCCCNc1nccc(-n2ccc3cccnc32)n1)c1cccc(C(F)(F)F)c1	98.1%
COc1cc(NC(N)=NCCC(C)(C)Oc2ccc(C(F)(F)F)cc2)ncc1C#N	-83.7% (active)
COc1ccc2c(c1)[nH]c(=O)c1c3cc(OC)ccc3cn21	13%
FC(F)(F)c1cccc(-c2cn3c(ccc4ccccc43)n2)c1	81.8%
COc1ccc(CN2CCc3c(Sc4ccccc4)nc(N)nc3C2=O)c(OC)c1	21.3%
COc1ccc(Nc2ncccc2C(=O)NCc2cn(Cc3cccc(Oc4ccccc4)c3)nn2)cc1	26.1%

SMILES	growth
CCN(CC)CCC(CNc1ccnc2cc(Cl)ccc12)c1ccc(Cl)cc1 (configuration not stated)	-59.1% (active)
Cc1ccc(S(=O)(=O)C2=C3C(=C(c4ccccc4)c4ccccc43)CN(S(=O)(=O)c3ccc(C)cc3)C2)cc1	-45.9% (active)
O=C1C(Cl)=C(Nc2ccccn2)C(=O)c2ccccc21	58.3%
COc1cc(/C=C/C(=O)N2CCN(C(=O)/C=C/c3cc(OC)c(OC)c(OC)c3)CC2)cc(OC)c1OC	87.5%
c1ccc(-c2nnc(-c3ccccn3)s2)nc1	96.1%
Cc1c(C(=O)/C=C/c2csc3ccccc23)[n+](=O)c2ccccc2n1[O-]	6.66% (active)
O=C(NCCNc1nccc(-n2ccc3cccnc32)n1)c1ccc(C(F)(F)F)cc1	100%
C=C(C)[C@@H]1C[C@@H]2Cc3cc(Cl)ccc3N1O2	116%
O=S(=O)(CC(O)(c1ccccc1)c1ccccc1)CC(O)(c1ccccc1)c1ccccc1	108%
NC1=NC(SCc2ccccc2CCl)c2ncn(Cc3ccccc3CCl)c2N1 (configuration not stated)	-92% (active)
C=C[C@@H]1C[C@@H]2Cc3c(C)cc(C)cc3N1O2	99.2%
COc1cc(/C=N\NC(=O)CN2CCN(c3cc4c(cc3F)c(=O)c(C(=O)N/N=C/c3cc(OC)c(OC)c(OC)c3)cn4C3CC3)CC2)cc(OC)c1OC	8.22% (active)
Fc1ccc(-c2nc(-c3nc4ncccc4[nH]3)cc3c2[nH]c2ccccc23)cc1F	58.3%
COc1cc(-c2nc(-c3nc4ccc(Cl)cc4[nH]3)cc3c2[nH]c2ccccc23)cc(OC)c1OC	39.7%
C=C(C)[C@@H]1C[C@@H]2Cc3ccc(Cl)c(C)c3N1O2	84.8%
CCCCCCCCC(C)OC(=O)c1nn(C(C)=O)c2ccccc12 (configuration not stated)	90.1%
COc1cc(/C(C#N)=C/c2ccc3c(c2OC)OCO3)cc2c1OCO2	-19.1% (active)
CC12CCC3C4(C)COC(c5ccco5)OC4CCC3(C)C1CC(C1=CCOC1=O)O2 (configuration not stated)	109%
C=C1CCC2C3(C)COC(c4ccc(N(C)C)cc4)OC3CCC2(C)C1C/C=C1/C(=O)OCC1O (configuration not stated)	74.2%
